This note sets out measurements from PubChem BioAssay (NCATS).

Inconclusive results are not listed. Active and inactive are the calls of the source. Unless noted, calls follow the shape of the dose curve; as a rule, active = well fitted curve in the direction sought with a large enough effect; inconclusive = small, poorly fitted or top-dose-only effect, or another doubt; inactive = no such curve, though single readings can be large; an effect the other way counts as inactive or inconclusive. Peptide text beside a SMILES is read from it.

Experiment [1] can be described thus: qHTS Assay for Lipid Storage Modulators (AID 1519; calls by dose curve; as to activity change, negative = inhibition: % is scaled to controls: 0 for no effect and ±100 for the full control effect). The settings on record: Drosophila S3 cells, BODIPY lipid droplet/cell ratio, laser cytometry, cells loaded with oleic acid; for activity change, negative = inhibition: at 57.5 µM (top of the series). In a few lines: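 Cells seeded at 5,000 per well were treated with compounds over a concentration series and loaded with oleic acid (400 uM, as added). Lipid droplet fluorescence (488 nm excitation, 500-530 nm channel) was read by laser-scanning cytometry and normalized to 20 uM Triacsin C.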
On the technique in general: qHTS replaces the single test concentration by a dilution series.

For experiment [2], the target named is ATP-dependent 6-phosphofructokinase (Trypanosoma brucei brucei) (UniProt O15648). As to the kind of experiment: qHTS Assay to Find Inhibitors of T. brucei phosphofructokinase: hit validation (AID 492961).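 Also: luminescence reports ADP formed as PFK phosphorylates fructose-6-phosphate with ATP; % is scaled to controls: 0 for no effect and ±100 for the full control effect.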 The settings on record: T. brucei PFK, ADP-Glo luminescence; series mostly up to 24.3 µM. In a few lines: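 Reaction: 0.1 M triethanolamine pH 8.0, 5 mM MgCl2, F6P 0.5 mM, ATP 0.1 mM, PFK 1.25 nM, 45 min RT. Read-out: ADP-Glo luminescence. Analysis: concentration-response fits, classed by r2 and efficacy.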
ATP-dependent 6-phosphofructokinase (Trypanosoma brucei brucei), sequence (O15648 whole entry, looked up): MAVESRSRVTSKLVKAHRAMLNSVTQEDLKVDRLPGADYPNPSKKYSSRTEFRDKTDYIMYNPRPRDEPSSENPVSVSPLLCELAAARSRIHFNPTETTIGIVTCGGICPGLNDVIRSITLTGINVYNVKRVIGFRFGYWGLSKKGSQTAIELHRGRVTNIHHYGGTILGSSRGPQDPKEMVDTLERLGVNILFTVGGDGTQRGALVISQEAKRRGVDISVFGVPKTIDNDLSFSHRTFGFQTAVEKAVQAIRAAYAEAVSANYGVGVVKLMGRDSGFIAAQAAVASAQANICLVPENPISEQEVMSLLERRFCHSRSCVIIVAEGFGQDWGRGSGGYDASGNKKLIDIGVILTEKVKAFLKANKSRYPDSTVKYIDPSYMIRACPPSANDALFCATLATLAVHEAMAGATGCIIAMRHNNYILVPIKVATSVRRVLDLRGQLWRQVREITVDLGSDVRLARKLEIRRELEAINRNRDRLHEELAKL

Experiment [3] deals with Ubiquitin carboxyl-terminal hydrolase 1 (Homo sapiens) (UniProt O94782). Nature of the experiment: Inhibitors of USP1/UAF1: Pilot qHTS (AID 504865).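 Also: rhodamine fluorescence freed from ubiquitin-rhodamine substrate followed over time; top concentration of the series differs between compounds; % is scaled to controls: 0 for no effect and ±100 for the full control effect; nearly all actives have a fitted effect of over 35% in size.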 Particulars: purified USP1/UAF1, Ub-rhodamine cleavage fluorescence; series mostly up to 114 µM. In a few lines:
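Kinetic fluorescence assay: 1nM USP1/UAF1, 15 min compound preincubation, then 150nM Ub-Rho; 480/540 nm.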

Experiment [4] addresses Luciferin 4-monooxygenase (Photinus pyralis) (UniProt P08659). Nature of the experiment: Biochemical firefly luciferase enzyme assay for NPC (AID 624030).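 Also: purified P. pyralis luciferase at 10 nM with luciferin and ATP substrate; 0% = DMSO and -100% = full luciferase inhibition by PTC124 control; nearly all actives have a fitted effect of over 70% in size.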 The settings on record: purified P. pyralis luciferase, luminescence, 5 min; series mostly up to 24.9 µM. In a few lines:
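Counter-screen for direct inhibition of the luciferase enzyme by approved-drug library compounds, run at 10 nM enzyme in 50 mM Tris acetate (final). Luminescence was read within 5 min of enzyme-buffer addition and normalized to PTC124 versus DMSO (0%).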

The nature of experiment [5]: qHTS profiling for inhibitors of Plasmodium falciparum proliferation (AID 504749).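 Also: 0% = DMSO vehicle and full inhibition = artemisinin control; nearly all actives have a fitted effect of over 60% in size.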 The settings on record: P. falciparum in erythrocytes, SYBR Green DNA, 72 h, at 28.7 µM (top of the series). The method, boiled down: (§1)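 P. falciparum-infected erythrocytes (0.3% parasitemia, 2.5% hematocrit final) were exposed to compounds for 72 h at 37 C in 5% CO2, then lysed with SYBR Green buffer overnight at room temperature; parasite DNA fluorescence was normalized to artemisinin and DMSO controls.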

Another experiment concerns 3D7. The description is as above. The settings on record: P. falciparum in erythrocytes, SYBR Green DNA, 72 h; series mostly up to 12.8 µM. In a few lines:
as §1

The test system of another experiment is C2A. The description is as above. The settings on record: P. falciparum in erythrocytes, SYBR Green DNA, 72 h; series mostly up to 12.8 µM. The method, boiled down:
as §1

A further experiment deals with CP201. Described as above. Particulars: P. falciparum in erythrocytes, SYBR Green DNA, 72 h; series mostly up to 12.8 µM. The method, boiled down:
as §1

The test system of another experiment is CP211. Described as above. Particulars: P. falciparum in erythrocytes, SYBR Green DNA, 72 h; series mostly up to 12.8 µM. In a few lines:
as §1

A further experiment relates to CP237. The experiment is described as above. Particulars: P. falciparum in erythrocytes, SYBR Green DNA, 72 h; series mostly up to 12.8 µM. The method, boiled down: as §1
The test system of a further experiment is CP252. The experiment is described as above. The settings on record: P. falciparum in erythrocytes, SYBR Green DNA, 72 h; series mostly up to 12.8 µM. The method, boiled down:
as §1

The next experiment concerns CP262. Described as above. The settings on record: P. falciparum in erythrocytes, SYBR Green DNA, 72 h; series mostly up to 12.8 µM. The method, boiled down: as §1
The next experiment has as its system CP268. Described as above. The settings on record: P. falciparum in erythrocytes, SYBR Green DNA, 72 h; series mostly up to 12.8 µM. The method, boiled down: as §1
A further experiment has as its system CP305. The description is as above. The settings on record: P. falciparum in erythrocytes, SYBR Green DNA, 72 h; series mostly up to 12.8 µM. The method, boiled down: as §1
The subject of another experiment is CP315. The experiment is described as above. The settings on record: P. falciparum in erythrocytes, SYBR Green DNA, 72 h; series mostly up to 12.8 µM. The method, boiled down:
as §1

The test system of the next experiment is CP329. Described as above. Particulars: P. falciparum in erythrocytes, SYBR Green DNA, 72 h; series mostly up to 12.8 µM. In a few lines: as §1
A further experiment deals with HB3. The experiment is described as above. The settings on record: P. falciparum in erythrocytes, SYBR Green DNA, 72 h; series mostly up to 12.8 µM. In a few lines:
as §1

For a further experiment, the system named is JCK. The experiment is described as above. Particulars: P. falciparum in erythrocytes, SYBR Green DNA, 72 h; series mostly up to 12.8 µM. The method, boiled down:
as §1

For the next experiment, the system named is PAD. The description is as above. Particulars: P. falciparum in erythrocytes, SYBR Green DNA, 72 h; series mostly up to 12.8 µM. In a few lines:
as §1

The subject of another experiment is PC49. The experiment is described as above. Particulars: P. falciparum in erythrocytes, SYBR Green DNA, 72 h; series mostly up to 12.8 µM. The method, boiled down:
as §1

[6] abbreviates: measured here: cell count channel max response.
The mark [7] stands for this setting: measured here: lipid channel max response.

Ubiquitin carboxyl-terminal hydrolase 1 (Homo sapiens), sequence (O94782 whole entry, looked up): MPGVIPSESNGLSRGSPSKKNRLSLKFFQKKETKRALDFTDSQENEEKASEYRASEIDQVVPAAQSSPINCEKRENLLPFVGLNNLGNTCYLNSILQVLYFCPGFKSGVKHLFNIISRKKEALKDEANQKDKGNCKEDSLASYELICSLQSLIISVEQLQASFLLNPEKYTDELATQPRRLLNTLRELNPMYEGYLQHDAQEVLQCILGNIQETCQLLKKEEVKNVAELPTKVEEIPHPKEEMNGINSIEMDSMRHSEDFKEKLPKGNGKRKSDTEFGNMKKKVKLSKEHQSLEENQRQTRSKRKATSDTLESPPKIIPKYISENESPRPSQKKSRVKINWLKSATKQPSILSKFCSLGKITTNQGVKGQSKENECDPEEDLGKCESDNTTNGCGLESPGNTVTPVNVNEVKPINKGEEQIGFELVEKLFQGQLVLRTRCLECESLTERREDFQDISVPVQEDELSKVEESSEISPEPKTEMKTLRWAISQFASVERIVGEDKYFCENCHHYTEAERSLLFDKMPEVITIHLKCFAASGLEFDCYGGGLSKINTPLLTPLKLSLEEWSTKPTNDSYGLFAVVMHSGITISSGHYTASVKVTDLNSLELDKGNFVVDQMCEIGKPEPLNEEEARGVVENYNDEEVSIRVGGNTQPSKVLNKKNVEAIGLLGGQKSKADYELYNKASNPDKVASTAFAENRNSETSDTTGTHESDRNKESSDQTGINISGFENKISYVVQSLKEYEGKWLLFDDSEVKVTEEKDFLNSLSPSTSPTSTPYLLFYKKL
Luciferin 4-monooxygenase (Photinus pyralis), sequence (P08659 whole entry, looked up): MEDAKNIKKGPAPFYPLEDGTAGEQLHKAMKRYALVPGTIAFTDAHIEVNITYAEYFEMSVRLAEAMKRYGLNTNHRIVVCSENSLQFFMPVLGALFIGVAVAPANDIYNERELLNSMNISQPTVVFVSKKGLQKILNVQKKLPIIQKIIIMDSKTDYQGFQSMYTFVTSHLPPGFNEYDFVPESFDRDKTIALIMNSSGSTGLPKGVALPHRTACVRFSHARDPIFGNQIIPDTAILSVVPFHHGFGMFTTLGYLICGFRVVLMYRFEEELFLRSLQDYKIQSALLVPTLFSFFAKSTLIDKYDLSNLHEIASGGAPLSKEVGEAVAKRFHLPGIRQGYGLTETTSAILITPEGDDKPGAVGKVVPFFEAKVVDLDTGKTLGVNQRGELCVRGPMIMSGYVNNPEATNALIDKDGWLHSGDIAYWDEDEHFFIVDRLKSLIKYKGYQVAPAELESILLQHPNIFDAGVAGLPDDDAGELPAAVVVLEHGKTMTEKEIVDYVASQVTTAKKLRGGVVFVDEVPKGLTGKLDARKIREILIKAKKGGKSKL

On to `CC1CCC(C(C)C)C(=O)C1` (stereo not given), for which, in experiment [1], the activity change, negative = inhibition was 1.11% (inactive). Besides, the max response came out at 11.5% in experiment [1] (setting [6]) and 14.2% in [1] (setting [7]). In addition, the result in experiment [2] was inactive. Further, the Potency result (in [3]; in experiment [4]; in the experiment on 3D7; with C2A; in the experiment on CP201; with CP211) was “inactive” throughout. For the same compound, the Potency entry with CP237, in the experiment on CP252, in the experiment on CP262, in the experiment on CP268, in the experiment with CP305 and in the experiment with CP315 was “inactive” throughout. Besides, the Potency result in the experiment with CP329, in the experiment on HB3, in the experiment on JCK, with PAD and with PC49 was “inactive” throughout. Besides, the activity, negative = inhibition was 0.527% (inactive) in experiment [5] (parasite line A) and 15.7% (inactive) in experiment [5] (parasite line B).
For the compound `COC(=O)C(Cc1ccccc1)NC(=O)C(N)CC(=O)O` (stereo not drawn) (H-Asp-Phe-OMe; configuration not given here), the activity change, negative = inhibition in experiment [1] was 5.29% (inactive). In addition, the values for the max response in experiment [1] (setting [6]) and in experiment [1] (setting [7]) were -5.71% and 3.61%, respectively. Besides, the outcome in experiment [2] was inactive. Further, the Potency entry (in [3]; in [4]; in the experiment with 3D7; with C2A; in the experiment on CP201; in the experiment with CP211) was “inactive” throughout. Besides, the Potency entry in the experiment with CP237, in the experiment with CP252, with CP262, in the experiment with CP268, in the experiment on CP305 and in the experiment on CP315 was “inactive” throughout. For the same compound, the Potency entry in the experiment with CP329, in the experiment on HB3, in the experiment on JCK, in the experiment with PAD and with PC49 was “inactive” throughout. Also, the activity, negative = inhibition in [5] (parasite line A) is 0% (inactive); in [5] (parasite line B), 12.1% (inactive).
On to `Cc1cc(O)c(C=O)c2c1C(=O)Oc1c(COC(=O)/C=C/C(=O)O)c(O)c(C(=O)O)c(C)c1O2`, for which, in experiment [1], the activity change, negative = inhibition was 4.28% (inactive). Also, the results for the max response in [1] (setting [6]) and in experiment [1] (setting [7]) were 6.76% and 3.61%, respectively.
Consider `C[C@]12C=CC(=O)C=C1CCC1C2C(O)C[C@]2(C)C1CC[C@]2(O)C(=O)CO` (stereo not given in full), for which the activity change, negative = inhibition in experiment [1] was 4.07% (inactive). For the same compound, the max response worked out at 19.1% in [1] (setting [6]) and 24.5% in experiment [1] (setting [7]). The outcome in experiment [2] was inactive. Moreover, the Potency entry (in [3]; in experiment [4]; in the experiment with 3D7; in the experiment on C2A; with CP201; in the experiment on CP211) was “inactive” each time. Besides, the Potency result in the experiment on CP237, in the experiment on CP252, in the experiment on CP262, in the experiment on CP268, with CP305 and in the experiment with CP315 was “inactive” throughout. Moreover, the Potency entry in the experiment on CP329, in the experiment on HB3, in the experiment with JCK, in the experiment on PAD and in the experiment on PC49 was “inactive” in each case. In addition, the results for the activity, negative = inhibition in experiment [5] (parasite line A) and in experiment [5] (parasite line B) were 13% (inactive) and 6.28% (inactive), respectively.
Consider `COC(=O)N/N=C/C1=C[N+](=O)c2ccccc2[N+]1=O`, for which, in experiment [1], the activity change, negative = inhibition was 12.7% (inactive). Besides, the values for the max response in experiment [1] (setting [6]) and in [1] (setting [7]) were 5.74% and 17.7%, respectively. Further, the outcome in experiment [2] was inactive. The Potency result (in [3]; in [4]; in the experiment with 3D7; in the experiment on C2A; in the experiment with CP201; in the experiment with CP211) was “inactive” each time. For the same compound, the Potency entry with CP237, in the experiment with CP252, in the experiment with CP262, in the experiment with CP268, in the experiment with CP305 and in the experiment with CP315 was “inactive” each time. Further, the Potency result with CP329, with HB3, in the experiment with JCK, in the experiment with PAD and with PC49 was “inactive” throughout. Moreover, the activity, negative = inhibition was -2.61% (inactive) in experiment [5] (parasite line A) and -4.8% (inactive) in experiment [5] (parasite line B).
